# GDH-TPI counter: counter-screen for M. tuberculosis FBA inhibitors: GDH-TPI coupled enzymes | AID 588335 | 360,000 tested, 1.2% active | inhibition, % at 4.8 µM | GDH-TPI coupled enzyme counterscreen, NADH absorbance; in the data active = inhibition above about 30%
# Anthrax LF inh2: anthrax lethal factor protease inhibition | P15917 | multiplex microsphere protease cleavage assay, LF | inhibition, % at 10 µM | 360,000 tested, 0.12% active
# BoNT A protease: blocks Botulinum neurotoxin A light chain protease; inhibition, % at 10 µM; 360,000 tested, 0.17% active; multiplex microsphere protease substrate cleavage, flow cytometry
# Bead autofluor: counter-screen for toxin protease inhibitors: compound fluorescence | 360,000 tested, 3.1% active | compound autofluorescence counterscreen, microsphere flow cytometry; hits give high values | fluorescence intensity (test concentration not listed) | AID 624483; in the data active = fluorescence intensity above about 16000; inconclusive = no clear call, values can overlap the other calls
# FBA Mtb inh: inhibits M. tuberculosis FBA enzyme. P9WQA3. purified M. tuberculosis FBA, fluorescence read-out. inhibition, % at 1 µM. 360,000 tested, 2.3% active. AID 588726; in the data active = inhibition above about 27%
# BoNT F protease: BoNT F light chain protease inhibition. Multiplex microsphere protease cleavage assay, flow cytometry. 360,000 tested, 0.22% active. inhibition, % at 10 µM; in the data active = inhibition above about 35%, passing the limit was not always enough; inconclusive = no clear call, values can overlap the other calls
# A number is an active result; - = inactive; ? = inconclusive; . = no result given; + = active, no number. Rows were chosen to be rich in hits. Some 6.6% of all compounds tested hit in one or more screens of this group. Rule as the data show it, unless noted: active = inhibition above about 30%; inconclusive = no clear call, values can overlap the other calls; inactive = below that.
SMILES,GDH-TPI counter,Anthrax LF inh2,BoNT A protease,Bead autofluor,FBA Mtb inh,BoNT F protease
CCC1S/C(=N/N=C/c2cccs2)NC1=O (stereo not drawn),-,-,-,-,-,-
O=C(CS(=O)(=O)c1ccc(Cl)cc1)NCCS(=O)(=O)c1ccc(Cl)cc1,-,-,-,-,-,-
COc1cccc2cc(C(=O)C3=C(O)C(=O)N(CCN4CCOCC4)C3c3cccc(Cl)c3)oc12 (stereo not drawn),-,-,-,-,-,-
O=C(COC(=O)COc1ccc(Br)cc1)NNC(=O)c1ccccc1,-,-,-,?,-,-
Cc1cccc2c3nc4ccccc4nc3n(C)c12,-,-,45,-,-,-
O=C(CCCN1C(=O)c2ccccc2C1=O)NCc1ccc(F)cc1,-,-,-,-,-,?
CCn1c(CSc2nc3ccccc3s2)nnc1SCC(=O)OC(C)(C)C,-,-,-,16941,-,-
Cc1ccn2c(NC3CCCC3)c(-c3cccs3)nc2c1,-,-,-,-,-,-
O=c1c2cc(NC(=S)N3CCC(N4CCCCC4)CC3)ccc2nc2n1CCCCC2,-,-,-,-,-,-
O=C(NCCN1CCOCC1)c1cc2c(=O)n3ccccc3nc2n1Cc1ccccc1,-,-,-,-,+,-
COC(=O)N/N=C/c1ccc(-c2cccc(Cl)c2)o1,30.8,-,-,-,-,-
CC1(C)S/C(=N/N=C/c2ccco2)NC1=O,54.8,-,-,-,-,-
Cc1ccc2nc(C(F)OC(F)(F)F)[nH]c2c1 (stereo not drawn),-,-,-,17272,-,-
CCCCn1c(N)c(N(CCC(C)C)C(=O)CCCc2nc3ccccc3s2)c(=O)[nH]c1=O,-,-,-,-,-,-
O=C(COC(=O)c1ccc(F)cc1Cl)NC1CC1,-,-,-,-,-,-
O=C(COc1ccc(-c2nnc(N3CCCCC3)c3ccccc23)cc1)N1CCCCC1,-,-,-,-,-,-
CC(=O)NC(C)C12CC3CC(CC(CC(=O)O)(C3)C1)C2 (stereo not drawn),-,-,-,-,-,-
Fc1cnc(N2CCc3ccccc32)nc1N1CCc2ccccc21,-,-,-,16473,-,-
CCCCn1c(N)c(N(CCOC)C(=O)CCCc2cccs2)c(=O)[nH]c1=O,-,-,-,-,-,-
Cc1onc(-c2ccccc2)c1-c1nnc(-c2ccccc2C(F)(F)F)o1,-,-,-,-,-,-
Nc1nc(-c2cc(O)ccc2[N+](=O)[O-])cc(-c2ccccc2)c1[N+](=O)[O-],32.9,.,.,.,-,.
COc1cc(C(=O)O)ccc1OCc1c(C)noc1C,-,-,-,21283,-,-
Cc1ccc(-c2nn3c(C)nnc3c3ccccc23)cc1S(=O)(=O)NCCN1CCOCC1,-,-,-,22118,-,-
CN(C)c1ccc(/C=C(\C#N)C(=O)Nc2nc3c(s2)CCN(Cc2ccccc2)C3)cc1,-,-,-,-,-,57.5
CCCc1cc(=O)[nH]c(SCc2nc3ccccc3s2)n1,-,-,-,19993,-,-
SMILES,GDH-TPI counter,Anthrax LF inh2,BoNT A protease,Bead autofluor,FBA Mtb inh,BoNT F protease
O=C(Oc1cc2oc(=O)c3c(c2cc1Cl)CCCC3)c1cccs1,-,-,-,-,172.9,-
CCOc1ccccc1C1C(C#N)=C(N)SC(N)=C1C#N,-,-,-,-,-,51
Cc1cccc(NC(=O)CSc2nnc(Cn3nnc(-c4ccccc4)n3)n2-c2ccccc2)c1,-,-,-,23099,-,-
CC1Oc2ccccc2N(CC(=O)NCC2CCCO2)C1=O (stereo not drawn),-,-,-,23344,-,-
COc1ccc(/C=C/C(=O)c2sc(-c3ccccc3)nc2C)cc1,-,-,-,23221,-,-
CNC(=O)c1cc(S(=O)(=O)N(C)C)ccc1Cl,-,-,-,22686,-,-
CCCN1CCc2c(sc3nc(SCC)n(-c4ccccc4)c(=O)c23)C1,-,-,34,-,-,-
O=C(NCC1CCN(c2ccc(S(=O)(=O)N3CCOCC3)cc2)CC1)c1cccc(Cl)c1,-,-,-,18496,-,-
Cc1noc(C)c1NC(=O)Nc1ccc2c(c1)C(=O)N([C@H](C)CO)C[C@H](C)[C@@H](CN(C)S(=O)(=O)c1ccc(Cl)cc1)OCCCC[C@@H](C)O2,-,-,-,-,-,-
CCCNC(=S)Nc1ccc(Oc2ccccc2)cc1,-,-,-,20489,-,-
COc1cccc(CNC(=O)C2CCN(c3nnc(N4CCCC4=O)s3)CC2)c1,-,-,-,-,-,-
N=c1c(C(=O)NC2CCCC2)cc2c(=O)n3ccccc3nc2n1Cc1ccccc1,-,-,-,-,146,-
COc1ccc(-c2cn[nH]c2N)cc1,-,-,-,-,-,-
CCOc1ccccc1CNS(=O)(=O)c1ccc(-c2cnc(C3CC3)o2)cc1,-,-,-,-,-,-
CCOC(=O)C1=CC[C@H]2c3c(c4ccccc4n3C)C(=O)C1N2C(=O)OC(C)(C)C,-,-,-,-,-,-
CCOC(=O)[C@]12CCC=C1N(Cc1cccc3ccccc13)C(=O)[C@H](CC(=O)NCC1CCCCC1)C2,.,-,-,-,.,-
COc1ccc(C(=O)N2C(=S)NC(=O)/C2=C\c2ccc(C)cc2)cc1,-,-,-,-,-,-
CCOc1ccc(C(=O)NC(=S)Nc2ccccc2N2CCC(C)CC2)cc1[N+](=O)[O-],-,-,-,?,-,-
CC(/C=N/n1c(-c2cccnc2)n[nH]c1=S)=C\c1ccccc1,-,-,-,16837,-,-
O=C(N/N=C/c1ccc([N+](=O)[O-])o1)c1cc(-c2ccncc2)nc2ccccc12,40,-,-,-,-,-
CC(=O)c1c(C)[nH]c(C(=O)COc2cc(C)cc(C)c2)c1C,-,-,-,21911,-,-
Cc1ccc(O)c(N=Nc2nccs2)c1,-,-,-,-,-,-
COC(=O)C1=C(O)C(C(=O)OC)C(c2ccc(C)cc2)C(C#N)(C#N)C1c1ccc(C)cc1 (stereo not drawn),-,-,-,22296,-,-
CC(C)c1ccccc1NC(=O)COC(=O)CCN1C(=O)/C(=C\C=C\c2ccccc2)SC1=S,-,-,39.6,-,-,-
O=C(OCC#CCSc1nnc(-c2cccc3ccccc23)o1)c1ccco1,-,-,?,20284,-,-
CCOC(=O)c1sc2cccc(Cl)c2c1N,-,-,-,-,-,-
